High-throughput results deposited in PubChem by National Center for Advancing Translational Sciences (NCATS).
This is a sample that favours compounds with a hit; in the whole collection about 11% have one here.
PNC assembly inh – High Content Assay for Compounds that inhibit the Assembly of the Perinucleolar Compartment; activity change (PNC), negative = inhibition, % at 10 µM; PC3M PTB-GFP, PNC prevalence imaging, 16 h; stronger effect = lower value; 140,000 compounds, 3.1% hits;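 active means readout at or below -70, meaning at least 70% loss of cells showing the perinucleolar compartment, a nuclear body marking cancer cells; inconclusive means readout between -30 and a set limit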
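Read-out is percentage of cells bearing a perinucleolar compartment, from automated 20x imaging of fixed, Hoechst-stained PC3M PTB-GFP cells. Cells were seeded 4 h, then exposed 16 h to compound (23 nl of library stock) in duplicate plates.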
HTT ATP protect – qHTS Multiplex Assay to Identify Dual Action Probes in a Cell Model of Huntington: Cytoprotection (ATP). PC12 HTT-Q103 induced, cytoprotection, ATP luminescence, 40 h. Potency, µM (highest dose often 56.4 µM), most hits filed as activators. 230,000 compounds, 0.14% hits; further: nearly all actives have a fitted effect of over 45% in size
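Stable PC12 Q103-GFP cells in serum-supplemented, phenol red-free DMEM; induction by tebufenozide at 100 nM final; compound dose series; cell viability quantified luminescently from ATP.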
ALDH1A1 block – qHTS Assay for Inhibitors of Aldehyde Dehydrogenase 1 (ALDH1A1); Aldehyde dehydrogenase 1A1 (Homo sapiens), P00352; Purified ALDH1A1, NADH fluorescence, propionaldehyde substrate; Potency, µM (highest dose often 75.3 µM), most hits filed as inhibitors; 220,000 compounds, 7.3% hits; AID 1030, 2008; active means well fitted inhibition curve with a large enough effect, not every such curve was filed as active; inconclusive means small, poorly fitted or top-dose-only effect, or another doubt; inactive means no such curve, though single readings can be large or run the other way
Target sequence (P00352 whole entry, looked up): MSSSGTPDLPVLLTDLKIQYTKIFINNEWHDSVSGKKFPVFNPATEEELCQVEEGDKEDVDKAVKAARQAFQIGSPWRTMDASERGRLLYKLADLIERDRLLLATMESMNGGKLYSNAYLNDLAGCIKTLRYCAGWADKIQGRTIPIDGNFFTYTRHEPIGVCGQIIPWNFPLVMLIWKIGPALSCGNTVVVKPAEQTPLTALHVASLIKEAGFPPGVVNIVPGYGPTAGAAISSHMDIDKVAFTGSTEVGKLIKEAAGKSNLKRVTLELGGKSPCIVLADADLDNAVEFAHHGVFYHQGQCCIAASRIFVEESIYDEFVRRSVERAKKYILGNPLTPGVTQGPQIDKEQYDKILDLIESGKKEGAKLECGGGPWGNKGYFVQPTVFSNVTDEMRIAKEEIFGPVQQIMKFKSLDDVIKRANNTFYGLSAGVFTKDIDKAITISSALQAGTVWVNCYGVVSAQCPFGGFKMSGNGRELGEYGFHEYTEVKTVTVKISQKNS
RGS12 GoLoco inh – qHTS Assay for Inhibitors of RGS12 GoLoco Motif Activity (Red Fluorophore); Guanine nucleotide-binding protein G(i) subunit alpha-1 (Homo sapiens), P63096; Gai1:RGS12 GoLoco peptide FP, rhodamine, 10 min; Potency, µM (top dose mostly 61.6 µM), usual class: inhibitors; 230,000 compounds, 0.44% hits; AID 880, 2007; active means well fitted inhibition curve with a large enough effect, not every such curve was filed as active; inactive means no such curve, though single readings can be large or run the other way; further: nearly all actives have a fitted effect of over 30% in size
HttQ103 aggreg – qHTS Multiplex Assay to Identify Dual Action Probes in a Cell Model of Huntington: Aggregate Formation (GFP); PC12 HttQ103-GFP aggregates, Acumen cytometry, 40 h; Potency, µM (highest dose often 46.1 µM), actives largely listed as inhibitors; 220,000 compounds, 1.1% hits; AID 1688, 2009; further: nearly all actives have a fitted effect of over 60% in size
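PC12/HTTQ103-GFP, ecdysone-inducible; teb 100 nM; cpd qHTS titration; GFP aggregates read on laser cytometer, Ex 488/Em 500-530 nm.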
HPGD inh – qHTS Assay for Inhibitors of HPGD (15-Hydroxyprostaglandin Dehydrogenase); purified HPGD, NADH fluorescence kinetic, PGE2 substrate; AID 894, 2007; Potency, µM, most hits filed as inhibitors; 150,000 compounds, 4.3% hits; 15-hydroxyprostaglandin dehydrogenase [NAD(+)] (Homo sapiens), P15428; active means well fitted inhibition curve with a large enough effect, not every such curve was filed as active; inconclusive means small, poorly fitted or top-dose-only effect, or another doubt; inactive means no such curve, though single readings can be large or run the other way
Target sequence (P15428 whole entry, looked up): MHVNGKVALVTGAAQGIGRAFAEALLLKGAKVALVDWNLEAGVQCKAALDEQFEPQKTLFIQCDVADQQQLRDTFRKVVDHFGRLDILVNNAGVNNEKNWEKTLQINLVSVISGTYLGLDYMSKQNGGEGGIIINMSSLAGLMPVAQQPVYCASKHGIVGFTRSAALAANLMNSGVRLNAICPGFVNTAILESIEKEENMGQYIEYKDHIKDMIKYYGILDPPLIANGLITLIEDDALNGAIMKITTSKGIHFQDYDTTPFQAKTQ
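20 nM HPGD preincubated 15 min at room temperature with compound in 50 mM Tris-HCl pH 8, 0.01% Tween 20. Started with 1 mM NAD+ and 30 uM prostaglandin E2; NADH fluorescence (360/450 nm) read 5 times over 30-s intervals, last minus first.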
Hits are given with their value; [ ] = dose if it differs, or a comment. Unless noted, the call rests on the fitted dose curve; in most records, active means well fitted curve in the direction sought with a large enough effect; inconclusive means small, poorly fitted or top-dose-only effect, or another doubt; inactive means no such curve, though single readings can be large; an effect the other way counts as inactive or inconclusive.

For CCOC(=O)C1=C(CN2CCN(CCC#N)CC2)NC(=O)NC1c1ccc2c(c1)OCO2 (stereo not drawn) the results were HTT ATP protect inconclusive, ALDH1A1 block inactive, RGS12 GoLoco inh inactive and HttQ103 aggreg inactive.
For COC(=O)c1sc(NC(=O)c2ccc(Cn3cc(Cl)cn3)o2)c(C#N)c1C the results were PNC assembly inh inactive, HTT ATP protect inactive, ALDH1A1 block 3.55µM, RGS12 GoLoco inh inactive, HttQ103 aggreg inconclusive and HPGD inh 15.8µM.
`N#C/C(=C\c1ccccc1)C(=O)Nc1cccnc1` gave HTT ATP protect inactive[10 µM], ALDH1A1 block inconclusive, RGS12 GoLoco inh inactive and HttQ103 aggreg inactive[9.22 µM].
`CN(C(=O)c1ccc2c(=O)n3c(nc2c1)CCCCC3)c1ccccc1` gave PNC assembly inh -100.0, HTT ATP protect inactive[10 µM], ALDH1A1 block inactive, RGS12 GoLoco inh inactive, HttQ103 aggreg inactive and HPGD inh inactive.
Screening CCC(=O)N1CCc2cc(S(=O)(=O)CCC(=O)Nc3ccc(OC)c(OC)c3)ccc21 returned HTT ATP protect inactive, ALDH1A1 block inactive, RGS12 GoLoco inh inactive and HttQ103 aggreg inactive.
Screening CCO returned HTT ATP protect inactive, ALDH1A1 block inconclusive, RGS12 GoLoco inh inactive and HPGD inh inactive.
`CC1=NN(c2ccccc2)C(=O)/C1=C/C=C/c1ccccc1` gave PNC assembly inh inactive, ALDH1A1 block inconclusive, RGS12 GoLoco inh inactive, HttQ103 aggreg inconclusive and HPGD inh inactive.
Screening c1coc(CN(Cc2cccs2)Cc2nnnn2C2CCCCC2)c1 returned PNC assembly inh -100.0, HTT ATP protect inactive[10 µM], ALDH1A1 block inconclusive, RGS12 GoLoco inh inactive, HttQ103 aggreg inactive and HPGD inh inactive.
O=C(NCc1cccnc1)C1CC(=O)N(C2CCCCC2)C1 (stereo not drawn) was read as PNC assembly inh inactive, HTT ATP protect inconclusive, ALDH1A1 block inactive, RGS12 GoLoco inh inactive, HttQ103 aggreg inactive and HPGD inh inactive.
For C=CCNC(=S)N1CCN(c2cccc(C(F)(F)F)c2)CC1 the results were PNC assembly inh -113.4, ALDH1A1 block inactive, RGS12 GoLoco inh inactive, HttQ103 aggreg inactive and HPGD inh inactive.
`Cc1cccn2c(=O)c3cc(C#N)c(=O)n(CC4CCCO4)c3nc12` (stereo not drawn) gave PNC assembly inh inactive, HTT ATP protect inactive, ALDH1A1 block inconclusive, RGS12 GoLoco inh inactive, HttQ103 aggreg inactive and HPGD inh inconclusive.
For Cc1cnc(NC(=O)CSc2nnc(COc3c(C)cccc3C)o2)s1 the results were PNC assembly inh -119, HTT ATP protect inactive[10 µM], ALDH1A1 block inactive, RGS12 GoLoco inh inactive, HttQ103 aggreg inactive and HPGD inh inactive.
CCn1c(CCCCc2n[nH]c(=S)n2CC)n[nH]c1=S was read as HTT ATP protect inactive, ALDH1A1 block inactive, RGS12 GoLoco inh inactive and HttQ103 aggreg inactive.
For O=c1oc2ccccc2c(N2CCCCC2)c1CN1CCCC1 the results were PNC assembly inh inactive, HTT ATP protect inactive[10 µM], ALDH1A1 block inactive, RGS12 GoLoco inh inactive, HttQ103 aggreg inactive and HPGD inh inactive.
`O=C(NCCc1cn2ccccc2n1)c1cc(COc2ccc3ncccc3c2)on1` gave HTT ATP protect inactive, ALDH1A1 block inconclusive, RGS12 GoLoco inh inactive and HttQ103 aggreg 11µM.
C=CCn1c(SC(C)C(N)=O)nc2sc(CC)cc2c1=O (stereo not drawn) was read as ALDH1A1 block 8.9µM, RGS12 GoLoco inh inactive and HttQ103 aggreg inactive.
Screening O=C(N/N=C/c1ccccc1)c1[nH]c2ccc(Br)cc2c1-c1ccccc1 returned PNC assembly inh inconclusive, HTT ATP protect inactive[10 µM], ALDH1A1 block inactive, RGS12 GoLoco inh inactive, HttQ103 aggreg inactive and HPGD inh inactive.
Screening Cc1cc(C)n2cc(CSc3ccccn3)nc2n1 returned HTT ATP protect inconclusive, ALDH1A1 block inconclusive, RGS12 GoLoco inh inactive and HttQ103 aggreg inactive.
`COc1cc2c(cc1OC)C1CCC3=C([C@H](C)OC3=O)N1CC2` (stereo partly drawn) gave HTT ATP protect inactive, ALDH1A1 block inconclusive, RGS12 GoLoco inh inactive and HPGD inh inconclusive.
Screening O=C(NC(=S)Nc1cc(Cl)ccc1O)c1cccc(Br)c1 returned HTT ATP protect inactive[10 µM], ALDH1A1 block 9.5µM, RGS12 GoLoco inh inactive and HttQ103 aggreg inactive[9.22 µM].
NC(=O)CCC(NS(=O)(=O)c1ccc(Cl)cc1)C(=O)NCc1ccccc1 (stereo not drawn) was read as PNC assembly inh inactive, HTT ATP protect inactive[10 µM], ALDH1A1 block inactive, RGS12 GoLoco inh inactive, HttQ103 aggreg inactive and HPGD inh inactive.
For CCC(=O)N1CCc2cc(S(=O)(=O)CCC(=O)N3CCc4ccccc4C3)ccc21 the results were PNC assembly inh inconclusive, HTT ATP protect inactive[10 µM], ALDH1A1 block 13µM, RGS12 GoLoco inh inactive, HttQ103 aggreg inactive and HPGD inh inactive.
`COc1cccc(CC(Cc2nc3ccccc3[nH]2)c2nc3ccccc3[nH]2)c1` (stereo not drawn) gave HTT ATP protect inactive, ALDH1A1 block inconclusive, RGS12 GoLoco inh inactive and HttQ103 aggreg inconclusive.
Screening C/C(=N\NC(=O)COc1ccccc1-c1ccccc1)c1ccccn1 returned HTT ATP protect inactive[10 µM], ALDH1A1 block 2.5µM, RGS12 GoLoco inh inactive and HttQ103 aggreg inactive.
Screening CCn1c(N2CCN(CC(=O)c3c[nH]c4ccccc34)CC2)nc2c1c(=O)[nH]c(=O)n2C returned PNC assembly inh inactive, HTT ATP protect inactive, ALDH1A1 block 22µM, RGS12 GoLoco inh inactive, HttQ103 aggreg inactive and HPGD inh inactive.
`O=C(Nc1ccc(-c2cn3ccccc3n2)cc1)c1ccc(Cl)cc1` gave PNC assembly inh inactive, HTT ATP protect inactive[10 µM], ALDH1A1 block inconclusive, RGS12 GoLoco inh inactive, HttQ103 aggreg 2.8µM and HPGD inh inconclusive.
For Nc1nc2n(n1)C(c1ccc(Cl)cc1)CC(c1ccc(F)cc1)N2 (stereo not drawn) the results were PNC assembly inh -119, HTT ATP protect inactive, ALDH1A1 block inactive, RGS12 GoLoco inh inactive, HttQ103 aggreg inactive and HPGD inh inactive.
O=C(NNc1nc(-c2ccc(Br)cc2)cs1)c1ccco1 was read as HTT ATP protect inactive, ALDH1A1 block inconclusive, RGS12 GoLoco inh inactive and HttQ103 aggreg inactive[9.22 µM].
